Source: PubChem BioAssay (National Center for Advancing Translational Sciences (NCATS))
This is a sample that favours compounds with a hit; in the whole collection about 11% have one here.
ALDH1A1 block = inhibitors of human aldehyde dehydrogenase 1A1; P00352; Purified ALDH1A1, NADH fluorescence, propionaldehyde substrate; Potency, µM (series often up to 75.3 µM), for the others: top-dose activity, negative = inhibition, actives largely listed as inhibitors; actives 7.3% (n = 220,000); active = well fitted inhibition curve with a large enough effect, not every such curve was filed as active; inconclusive = small, poorly fitted or top-dose-only effect, or another doubt; inactive = no such curve, though single readings can be large or run the other way;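 note: potency is the fitted concentration of half-maximal effect; plate controls were no enzyme wells and a reference inhibitor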
PNC inhibitor = perinucleolar compartment assembly inhibition; actives 3.1% (n = 140,000); PC3M PTB-GFP, PNC prevalence imaging, 16 h; active compounds read low; activity change (PNC), negative = inhibition, % at 10 µM;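 active = readout at or below -70, meaning at least 70% loss of cells showing the perinucleolar compartment, a nuclear body marking cancer cells; inconclusive = readout between -30 and a set limit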;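 note: plate controls were DMSO wells for no effect and camptothecin positive control wells for full effect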
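PC3M cells stably expressing PTB-GFP, 750–1000 cells/well, treated 16 h at 37 °C with compound (23 nl of library stock), in duplicate. After paraformaldehyde fixation and Hoechst stain, imaged at 20x; PNC prevalence scored by image analysis.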
CBFb RUNX1 block = CBF-beta/RUNX1 interaction disruption; Potency, µM (highest dose often 59.8 µM), inactives show at the top dose activity, negative = inhibition, most hits filed as inhibitors; 230,000 tested, under 10 active; AID 1477; AlphaScreen CBFb-His/RUNX1-biotin binding, biochemical; note: % of control where 0% means no effect
Target sequence (Q01196 whole entry, looked up): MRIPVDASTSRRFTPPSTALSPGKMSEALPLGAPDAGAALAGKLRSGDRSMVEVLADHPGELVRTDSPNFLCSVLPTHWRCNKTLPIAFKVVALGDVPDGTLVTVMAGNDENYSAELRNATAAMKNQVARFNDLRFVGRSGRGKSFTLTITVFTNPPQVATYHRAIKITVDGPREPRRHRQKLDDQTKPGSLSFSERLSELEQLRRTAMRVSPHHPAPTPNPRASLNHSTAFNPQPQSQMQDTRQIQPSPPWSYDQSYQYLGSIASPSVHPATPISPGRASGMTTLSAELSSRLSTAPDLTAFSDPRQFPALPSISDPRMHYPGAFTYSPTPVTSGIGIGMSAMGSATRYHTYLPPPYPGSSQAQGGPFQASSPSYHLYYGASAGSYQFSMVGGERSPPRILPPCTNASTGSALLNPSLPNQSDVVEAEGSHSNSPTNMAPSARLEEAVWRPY
Target sequence (Q13951 whole entry, looked up): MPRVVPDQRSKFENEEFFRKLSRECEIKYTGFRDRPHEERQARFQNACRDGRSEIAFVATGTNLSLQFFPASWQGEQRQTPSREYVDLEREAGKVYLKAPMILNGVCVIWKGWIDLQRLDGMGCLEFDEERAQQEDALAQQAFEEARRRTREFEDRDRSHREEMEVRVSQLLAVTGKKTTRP
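CBF-beta (His) and RUNX1 (biotin), 30 nM each; 20 min preassociation; + compound, 15 min; + beads 50 ng each (Ni, streptavidin), 90 min; RT; AlphaScreen read.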
HPGD block = inhibitors of human 15-hydroxyprostaglandin dehydrogenase (HPGD); Potency, µM, inactives show at the top dose activity change, negative = inhibition, hits mostly inhibitors; actives 4.3% (n = 150,000); P15428; purified HPGD, NADH fluorescence kinetic, PGE2 substrate; active = well fitted inhibition curve with a large enough effect, not every such curve was filed as active; inconclusive = small, poorly fitted or top-dose-only effect, or another doubt; inactive = no such curve, though single readings can be large or run the other way; note: potency is the fitted concentration of half-maximal effect; % is set by controls: 0 for no effect and ±100 for the full control effect
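NADH formation kinetics: reaction with 30 uM PGE2 and 1 mM NAD+ (final), 20 nM enzyme, Tris-HCl pH 8 with Tween 20, after 15 min compound preincubation at room temperature. Fluorescence change, last versus first of five reads.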
HTT aggregate = inhibitors of mutant huntingtin aggregate formation in PC12 cells; PC12 HttQ103-GFP aggregates, Acumen cytometry, 40 h; Potency, µM (top dose mostly 46.1 µM), inactives show at the highest dose activity change, negative = inhibition, most hits filed as inhibitors; AID 1688; actives 1.1% (n = 220,000); note: potency is the fitted concentration of half-maximal effect; % is set by controls: 0 for no effect and ±100 for the full control effect; nearly all actives have a fitted effect of over 60% in size
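PC12 cells with ecdysone-inducible HTT exon1 Q103-GFP, induced by 100 nM tebufenozide, given compounds in a concentration series. GFP aggregates (1–25 um, 6 SD above background) counted in lysates by laser-scanning cytometry, 488 nm excitation.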
HTT ATP protect = Huntington cell model cytoprotection by ATP luminescence; PC12 HTT-Q103 induced, cytoprotection, ATP luminescence, 40 h; actives 0.14% (n = 230,000); Potency, µM (series often up to 56.4 µM), inactives show cytoprotection (ATP increase), hits mostly activators; AID 1471; note: potency is the fitted concentration of half-maximal effect; % of control where 0% means no effect; nearly all actives have a fitted effect of over 45% in size
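Quantitative HTS on tebufenozide-induced (100 nM) PC12 cells expressing HTTQ103 exon 1–GFP; compounds tested as a concentration series; survival measured via cellular ATP.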
* = called active by the depositor; ? = inconclusive; / = no result shown; [ ] = another dose, or the depositor's remark. Unless noted, calls come from the whole dose curve; as a rule, active = well fitted curve in the direction sought with a large enough effect; inconclusive = small, poorly fitted or top-dose-only effect, or another doubt; inactive = no such curve, though single readings can be large; an effect the other way counts as inactive or inconclusive.

SMILES	ALDH1A1 block	PNC inhibitor	CBFb RUNX1 block	HPGD block	HTT aggregate	HTT ATP protect
c1ccc(C(NCc2cccnc2)(c2ccccc2)c2ccccc2)cc1	/	/	15%	/	/	/
COCCN1C(=O)C(O)=C(C(=O)c2cccs2)C1c1ccccc1 (centres undefined)	2%	63	0%	-5%	-15%	-1%
CCS(=O)(=O)Nc1ccc(-c2nnc(SCC(=O)c3ccc(NC(C)=O)c(OC)c3)o2)cc1	4%	25	4%	0.79µM*	-8%	-41%[10 µM]
CCCCc1nc(NCCN2CCOCC2)c(C#N)c2c1COC(C)(C)C2	11µM*	-9	3%	-18%	-1%	-15%
COc1cc(OC)c(Nc2cc(C)nc3nc(C)nn23)cc1Cl	5%	-12	8%	-20%	8%	-10%
Cc1noc(C)c1-c1ccc2ncnc(N(C)C)c2c1	-9%	/	/	/	/	-68%
CCOC(=O)C1(C(=O)OCC)CC1c1ccccc1 (centres undefined)	9%	?	9%	0%	-8%	-2%[10 µM]
CN(CCO)C(=O)CCC(=O)Nc1ccc(S(N)(=O)=O)cc1	1%	-127*	19%	-8%	0%	-2%[0.074 µM]
Cc1cc(OCC(=O)NCCN2CCOCC2)cc(C)c1Br	1%	31	-1%	-21%	0%	-7%
CC(C)N(C(=O)CN(C#N)c1nc(N(C)C)nc(N(C)C)n1)c1ccccc1	8.9µM*	?	1%	-6%	-18%[9.22 µM]	5%
CCC(=O)Nc1ccc(Oc2ccc3c(c2)C(=O)NC3=O)cc1	5%	-8	8%	16µM*	-5%	6%[0.074 µM]
NS(=O)(=O)c1ccc(CCNC(=O)NC2(C(F)(F)F)Oc3ccccc3O2)cc1	8%	-100*	4%	-12%	?	-38%[10 µM]
CC(C)c1nnc(NC(=O)CSc2nc3ccccc3s2)s1	?	21	2%	-22%	-2%	-13%
Cc1ccc(NC(=O)CSC2=C(C#N)C(c3ccc4c(c3)OCO4)C3=C(CCCC3=O)N2)c(C)c1 (centres undefined)	14µM*	12	2%	?	8%	-12%
CSc1cccc(NC(=O)C2(S(=O)(=O)c3ccc(C)cc3)CC2)c1	-1%	/	-6%	/	-5%	24%
COc1cc(/C=C/C(=O)c2cccc([N+](=O)[O-])c2)cc(OC)c1OC	25µM*	-27	9%	-13%	?	22%[10 µM]
Cc1nnc(N/N=C/c2cc([N+](=O)[O-])c(N3CCC(C)CC3)cc2N2CCC(C)CC2)n1N	7.1µM*	-30	-21%	25µM*	?	-23%
CCCCCn1c(SC(C)C(C)=O)nc2c1c(=O)[nH]c(=O)n2C (centres undefined)	?	9	-2%	-8%	8%	-22%
O=C(CCCSc1nnnn1-c1ccccc1)c1ccc(F)cc1	1.3µM*	-22	19%	-16%	-15%	-5%
Cc1occc1C(=O)NCc1ccccc1F	10µM*	51	2%	?	-5%	-9%
COc1ccc(NC(=O)CSc2ccccn2)cc1	-4%	-16	6%	25µM*	2%	-1%[10 µM]
CCOC(=O)CSc1nc2cc3c(cc2cc1C)OCO3	7%	/	4%	/	1%[9.22 µM]	25%[10 µM]
O=C(CN1CC(=O)Oc2ccccc21)NCc1ccco1	?	-20	-2%	-5%	?	7%[0.074 µM]
O=C(COc1ccccc1)NC(=S)N1CCc2ccccc21	?	-26	-1%	-23%	0%	41%[10 µM]
CN(C)S(=O)(=O)c1cccc(-c2cn3ccccc3n2)c1	?	45	3%	-13%	1%	-24%
SMILES	ALDH1A1 block	PNC inhibitor	CBFb RUNX1 block	HPGD block	HTT aggregate	HTT ATP protect
CCc1ccc(C(=O)COC(=O)CCc2nc3ccccc3c(=O)[nH]2)cc1	-11%	-27	2%	-10%	6%	/
CO[C@H]1C[C@@H]2CC[C@@H](C)[C@@](O)(O2)C(=O)C(=O)N2CCCC[C@H]2C(=O)O[C@H]([C@H](C)C[C@@H]2CC[C@@H](O)[C@H](OC)C2)CC(=O)[C@H](C)C=C(C)[C@@H](O)[C@@H](OC)C(=O)[C@H](C)C[C@H](C)C=CC=CC=C1C	/	/	13%	/	-7%[9.22 µM]	16%[10 µM]
CC(=O)N/N=C/c1ccc([N+](=O)[O-])o1	/	/	/	/	32µM*	-367%
CC(=O)OCC(NC(=O)C(Cc1ccccc1)NC(=O)OC(C)(C)C)C1OC(n2cc(C)c(=O)[nH]c2=O)C(OC(C)=O)C1OC(C)=O (centres undefined)	/	/	7%	/	/	/
O=C(c1ccco1)N(Cc1ccc([N+](=O)[O-])cc1)c1ccc(Cl)cc1	?	1	-4%	-10%	-15%	-4%
CCCCN1C2CCCC1CC(NC(=O)C1CCCCC1)C2 (centres undefined)	-1%	21	11%	-2%	-13%	-6%[1.9 µM]
Oc1ccc(Cl)cc1C=Nc1cnc2ccccc2c1	-11%[13.5 µM]	/	/	?	/	1%[10 µM]
CCOC(=O)c1ccc(NC(=O)Nc2ccc(S(N)(=O)=O)cc2)cc1	6%	-122*	3%	-10%	10%	-16%[10 µM]
C=CCNC(=O)c1ccc(C)cc1Cl	7%	11	5%	4µM*	9%	-7%
Cc1cccc(NC(=S)N=Nc2c(O)n(CN3CCOCC3)c3ccccc23)c1C	5%	-24	-28%	-12%	?	-64%[10 µM]
NCC(O)C1CCCCCCC1 (centres undefined)	-11%	/	14%	-14%	/	/
CCOC(=O)NC(N(O)c1cccc(Cl)c1)C(Cl)(Cl)Cl (centres undefined)	8.9µM*	/	0%	/	15%[9.22 µM]	15%[10 µM]
CC(=O)NC(C)c1nc2ccccc2n1C(C)C (centres undefined)	6%	-119*	-2%	-15%	10%	11%[10 µM]
Cc1ccc(C)c(Cn2nnc3c(=O)[nH]c(C4CCCN(C(=O)C5CCC5)C4)nc32)c1 (centres undefined)	?	33	9%	4.5µM*	-5%	10%[10 µM]
CCOC(=O)CNS(=O)(=O)c1ccc(C)cc1	12%	-113*	8%	-3%	16%	/
Cc1cc(Cl)ccc1NNC(=O)c1cccs1	-5%	/	4%	/	-2%[9.22 µM]	-6%[10 µM]
COc1cccc(C(=O)CN2C(=O)C(C)(C)Oc3ccc(C(=O)N4CCCCCC4)cc32)c1	?	22	12%	2.2µM*	?	-8%[10 µM]
CC1=CSC2=NC(=O)/C(=C\c3cccn3-c3ccccc3)C(=N)N12	22µM*	63	-13%	-18%	8%	-2%[10 µM]
Cc1nc2ccccc2n1CSc1ccccc1	?	?	-2%	-15%	7%	4%[10 µM]
CCC(CO)NS(=O)(=O)c1cc(-c2nn(C)c(=O)c3ccccc23)ccc1C (centres undefined)	7%	/	-1%	/	7%[9.22 µM]	1%[10 µM]
c1ccc(-n2nnnc2SCc2cccc3nsnc23)cc1	14µM*	-10	2%	?	-8%	0%
